Assay outcomes (PubChem BioAssay)
HT1080 IDH1KD tx – qHTS for induction of synthetic lethality in tumor cells producing 2HG: qHTS for the HT-1080-IDH1KD cell line | Potency, µM (highest dose often 46.1 µM), inactives show top-dose activity, negative = toxicity, actives largely listed as cytotoxic | AID 686971, 2013 | HT-1080 IDH1 knockdown viability, ATP luminescence, 48 h | actives 2% (n = 360,000);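 note: potency is the fitted concentration of half-maximal effect; 0% = DMSO wells and -100% = cell-free medium wells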
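In this qHTS, HT-1080 cells depleted of IDH1 are exposed for 48 h at 37 °C to compound titrations. Toxicity is scored from CellTiter-Glo luminescence, with DMSO as full viability and medium alone as none.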
DT40 TDP1 no CPT – qHTS for Inhibitors of human tyrosyl-DNA phosphodiesterase 1 (TDP1): qHTS in cells in absence of CPT. actives 15% (n = 420,000). DT40 Tdp1-/- hTDP1 cells, no CPT, ATP luminescence, 48 h. Potency, µM (top dose mostly 46.2 µM), inactives show top-dose activity change, negative = growth inhibition, actives largely listed as inhibitors. AID 686978, 2013; note: potency is the fitted concentration of half-maximal effect; nearly all actives have a fitted effect of over 55% in size
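Seeded 400 DT40-hTDP1 cells/well (vehicle DMSO, no 20 nM CPT); pinned compounds; ≥48 hr at 37 °C; CellTiter-Glo luminescence as viability measure.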
HT1080NT lethal – qHTS for induction of synthetic lethality in tumor cells producing 2HG: qHTS for the HT-1080-NT fibrosarcoma cell line; HT-1080-NT fibrosarcoma viability, CellTiter-Glo ATP luminescence, 48 h; Potency, µM (doses to about 46.1 µM), inactives show top-dose activity, negative = less viability, actives largely listed as cytotoxic; actives 1.6% (n = 360,000);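 note: NT is the 2HG producing partner of a matched IDH1 knockdown line; potency is the fitted concentration of half-maximal effect; 0% = DMSO-treated cells and -100% = media-only wells without cells; nearly all actives have a fitted effect of over 55% in size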
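Viability by CellTiter-Glo luminescence after 48 h compound exposure at 37C of HT-1080-NT cells (750/well, RPMI, 5% FBS). % activity scaled between DMSO wells and medium-only wells, then curve-fitted and categorized by curve class.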
TDP1 cell CPT – qHTS for Inhibitors of human tyrosyl-DNA phosphodiesterase 1 (TDP1): qHTS in cells in presence of CPT; Potency, µM (highest dose often 46.2 µM), without a hit: top-dose activity change, negative = growth inhibition, most hits filed as inhibitors; actives 12% (n = 420,000); chicken DT40 Tdp1-/-;hTDP1 cells + 20 nM CPT, ATP luminescence, 48 h; note: potency is the fitted concentration of half-maximal effect; nearly all actives have a fitted effect of over 55% in size
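Cell growth measured by CellTiter-Glo luminescence after a minimum 48 h, 37 C compound exposure with 20 nM CPT in Tdp1-knockout DT40 cells stably expressing hTDP1, seeded 400/well; qHTS titration format.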
IL-1B inflam inh – qHTS for Inhibitors of Inflammasome Signaling: IL-1-beta AlphaLISA Primary Screen; THP-1 LPS/ATP IL-1B secretion, AlphaLISA, 16 h; hits give low values; activity change, % at 57.5 µM; actives 4.7% (n = 360,000); AID 743279, 2014; in the data active = activity change below about -50%; inconclusive = mostly about -30% to -49%
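THP-1 cells pretreated 1 hr with compounds (up to 57.5 uM final), then stimulated with LPS (250 ng/mL final) plus ATP (1.25 mM final); secreted IL-1B measured by AlphaLISA after 16 hr, decreased signal indicating inhibition.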
An asterisk follows results filed as active; ? = inconclusive; nt = not tested or not shown; [ ] = remark or other dose. Rows were chosen to be rich in hits. Some 19% of all compounds tested hit in one or more screens of this group. Unless noted, calls come from the whole dose curve; as a rule, active = well fitted curve in the direction sought with a large enough effect; inconclusive = small, poorly fitted or top-dose-only effect, or another doubt; inactive = no such curve, though single readings can be large; an effect the other way counts as inactive or inconclusive. Unless noted, % is set by controls: 0 for no effect and ±100 for the full control effect.

SMILES	HT1080 IDH1KD tx	DT40 TDP1 no CPT	HT1080NT lethal	TDP1 cell CPT	IL-1B inflam inh
Cc1csc2c(NC3CCN(Cc4ccccc4)CC3)ncnc12	-13%	16µM*	-3%	23µM*	-19
Nc1ncccc1C(=O)OCC(=O)N1CCN(S(=O)(=O)c2ccc(Cl)cc2)CC1	-13%	?	-11%	?	-12
Cc1cc(C)c(S(=O)(=O)NC2CC3CCC2C3)c(C)c1 (stereo not drawn)	-1%	-24%	-16%	-28%	80
CC(Sc1ccccn1)C(=O)NC1CCCC1 (stereo not drawn)	13%	0%	3%	7%	3
CCC1CCCCN1C(=O)CSc1nc2c([nH]c3ccccc32)c(=O)n1-c1ccc(OC)cc1 (stereo not drawn)	nt	18µM*	nt	?	nt
CC(C)OCCCNC(=O)Cc1ccc(Br)cc1	-1%	-13%	10%	-1%	7
CCOC(=O)Cc1csc(NC(=O)CSc2nc(=O)[nH]c3c2CCCC3)n1	-1%	?	2%	5%	-4
CC(=O)NC(Cc1ccc(F)cc1)C(=O)NC1CCN(c2ncccc2[N+](=O)[O-])CC1 (stereo not drawn)	1%	6%	10%	7%	11
Cc1ccc(NC(=O)c2cc([N+](=O)[O-])ccc2NCc2cccnc2)cc1Cl	?	?	?	?	-54*
Cc1ccc(-c2cc(C(=O)N/N=C\c3cnn(C)c3C)c3ccccc3n2)cc1C	-25%	10µM*	-22%	12µM*	-10
Cc1ccnc(NS(=O)(=O)c2ccc(NC(=O)c3cc(=O)c4ccc(C)c(C)c4o3)cc2)n1	nt	?	nt	-25%	nt
COc1ccc(Nc2ccccc2N)cc1	?	21µM*	-13%	?	-50*
O=c1c(-c2ccccc2)nc2cnc(N3CCOCC3)nc2n1CCc1ccccc1	nt	16%	nt	13%	nt
C[C@H](NC(=O)c1ncn2c1C(=O)N[C@@H](C)C2)c1ccccc1	-3%	?	3%	-19%	30
Cc1cc(C)nc(/N=C(\N)Nc2ccc(CC(=O)OC(C)C)cc2)n1	-27%	3.3µM*	-12%	?	-99*
Cc1ccc(C(=O)C(C)OC(=O)CCS(=O)(=O)c2ccc(C)cc2)cc1 (stereo not drawn)	1%	-16%	-6%	-5%	0
CCN1C(=O)[C@H]2[C@@H](c3ccc(-c4ccc(F)cc4)c(OC)c3)N[C@@](C)(C(=O)OC)[C@H]2C1=O	5%	?	-7%	13µM*	-16
O=c1c2ccccc2nc2n1CCCCC2	1%	-13%	5%	-8%	19
CN(C)c1ccnc2c[cH-]cc12.[Fe].c1ccc(-[c-]2[c-](-c3ccccc3)[c-](-c3ccccc3)[c-](-c3ccccc3)[c-]2-c2ccccc2)cc1 (stereo not drawn)	0%	3.7µM*	-1%	5.2µM*	-1
CCOc1ccc(-n2c(=O)c3sccc3n(Cc3cccc([N+](=O)[O-])c3)c2=O)cc1	17%	?	1%	?	29
CC(=O)C1CCC2C3CC=C4CC(SC(=N)N)CCC4(C)C3CCC12C (stereo not drawn)	?	8.2µM*	?	13µM*	-103*
Cc1cc(C(C)(C)C)oc1C(=O)N(CC(=O)NC1CCCC1)c1ccc(F)cc1	?	16µM*	?	?	-24
CN(CCc1ccccc1)C(=O)c1ccc(NC(=O)Cc2ccc(NC(=O)C3CCCN(C(=O)C4CCC4)C3)cc2)cc1 (stereo not drawn)	-24%	13µM*	-8%	13µM*	-4
Cc1cccc(Cn2nnc3c(=O)[nH]c(C4CCCN(C(=O)c5ccccc5Cl)C4)nc32)c1 (stereo not drawn)	nt	?	nt	26µM*	nt
COc1ccc(S(=O)(=O)N2CCN(Cc3cc4c(cc3Br)OCCO4)CC2)cc1	-4%	?	-4%	-15%	-13
SMILES	HT1080 IDH1KD tx	DT40 TDP1 no CPT	HT1080NT lethal	TDP1 cell CPT	IL-1B inflam inh
Cc1ccc(C(=O)Nc2nc(-c3ccccn3)cs2)cc1S(=O)(=O)N1CCOCC1	4.6µM*	0.73µM*	18µM*	1.3µM*	171
O=C(O)CC(C(=O)Nc1ccc(F)cc1)C1CCCO1 (stereo not drawn)	-2%	?	-1%	-10%	-4
CCOc1ccc(-c2csc(Cn3c(CN4CCN(C)CC4)nc4ccccc4c3=O)n2)cc1	-18%	8.2µM*	-2%	7.3µM*	-75*
C/C(CC(=O)Nc1ccc(C)c(Cl)c1)=N\NC(=O)C1CCCCC1	7%	-7%	-11%	-15%	-3
Cc1cc(NC(=O)C2CCN(S(=O)(=O)c3cnc[nH]3)CC2)ccc1Br	-17%	?	-23%	-13%	-57*
COc1ccc(-c2oc3ccc(N4CCOCC4)cc3c2C#CCO)cc1	?	?	?	?	-23
CCOc1ccc(NC(=O)c2cn(CC(C)C)c(=O)c3c2c2ccccc2n3C)cc1	-4%	8.2µM*	8%	?	28
CC(C)Oc1cccc(C(=O)NC(=S)Nc2ccccc2)c1	-1%	?	2%	?	-25
CC(=O)c1ccc(N2CCN(C(=S)Nc3ccccc3F)CC2)cc1	8%	7.3µM*	12%	?	23
O=S1c2ccccc2Nc2ccccc21	11%	-9%	8%	-10%	3
COc1ccc(OC)c(CNC(=O)C2CCCN(c3ncnc4onc(-c5ccc(F)cc5)c34)C2)c1 (stereo not drawn)	nt	-8%	nt	4%	nt
O=C(NNc1ncccc1-n1cccc1)c1ccc(Cl)cc1	0%	7.3µM*	-5%	?	-20
CCc1ccccc1NC(=O)Cn1c(=O)n(CCCS(=O)(=O)C2CCCCC2)c(=O)c2ccccc21	nt	2%	nt	-17%	nt
Cc1ccc2nc(-c3ccccc3)c(Cc3ccccc3C(F)(F)F)n2c1	?	?	?	16µM*	-13
CCOc1ccc(NC(=O)NC(C)CC)cc1 (stereo not drawn)	-5%	18µM*	-9%	?	-18
